Reference: PubChem BioAssay (NCATS)
“And” between values parts separate entries of the source, which are not always exact repeats. Identical values can stand only once. Results filed as inconclusive are left out. A call without a number means that no potency is given here. Values without a mark were called inactive. The source made the active and inactive calls. Calls come from the whole dose curve; as a rule, active = well fitted curve in the direction sought with a large enough effect; inconclusive = small, poorly fitted or top-dose-only effect, or another doubt; inactive = no such curve, though single readings can be large; an effect the other way counts as inactive or inconclusive.

How the values were obtained:
[1] = target: Cytochrome P450 3A7 (Homo sapiens) (UniProt P24462); experiment: Cytochrome P450 family 3 subfamily A member 7 (CYP3A7) small molecule antagonists: luciferase biochemical qHTS assay (AID 1963596); note: nearly all actives have a fitted effect of over 40% in size; note: potency is the fitted concentration of half-maximal effect
Sequence of Cytochrome P450 3A7 (Homo sapiens) (P24462 whole entry, looked up): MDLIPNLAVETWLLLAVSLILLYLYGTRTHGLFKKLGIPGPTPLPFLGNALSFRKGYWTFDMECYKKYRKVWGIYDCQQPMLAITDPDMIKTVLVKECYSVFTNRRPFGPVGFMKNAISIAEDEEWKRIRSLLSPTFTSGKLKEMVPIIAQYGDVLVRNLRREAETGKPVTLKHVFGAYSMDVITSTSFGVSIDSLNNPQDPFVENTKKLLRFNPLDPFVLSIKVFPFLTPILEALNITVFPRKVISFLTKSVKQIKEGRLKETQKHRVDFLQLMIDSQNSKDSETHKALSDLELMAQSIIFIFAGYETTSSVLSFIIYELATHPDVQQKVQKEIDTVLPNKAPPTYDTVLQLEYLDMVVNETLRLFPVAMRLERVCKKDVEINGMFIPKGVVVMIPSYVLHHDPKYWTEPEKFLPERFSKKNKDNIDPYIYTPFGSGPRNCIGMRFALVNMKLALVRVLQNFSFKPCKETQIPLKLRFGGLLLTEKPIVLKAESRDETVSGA
How it was run: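 Luminescence from luciferin released by CYP3A7 from a proluciferin substrate, read 20 min after detection reagent. Compound and enzyme-substrate mix sat 10 min before NADPH regeneration solution; reaction ran 1 h at room temperature.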

[2] = Viability qHTS for spleen associated tyrosine kinase inhibitor (SYKi) drug resistant MV4-11 cells (AID 1963824); note: nearly all actives have a fitted effect of over 35% in size
How it was run: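 SYK-inhibitor-resistant MV4-11 AML cells were seeded at 500 per well onto compound and cultured 72 hours (37 °C, 5% CO2). CellTiter-Glo was then added, and after 10 min at room temperature, luminescence gave viability.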

[3] = Cellular viability qHTS for adrenocortical cancer (ACC) cell line NCI-H295R (AID 1963990); note: nearly all actives have a fitted effect of over 60% in size; note: potency is the fitted concentration of half-maximal effect
How it was run: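 IC50 and maximal efficacy derive from four-parameter logistic modelling of titration curves, with reads scaled between DMSO-only wells (0%) and doxorubicin hydrochloride (100% inhibition). Compounds spanned up to 46 uM over 48 h.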

[4] = Quantitative highthroughput screen to assess conditional lethalithy of NOMO1 cells grown in RPMI1640 with untreated serum (RPMI+s) (AID 1963876); note: nearly all actives have a fitted effect of over 35% in size; note: potency is the fitted concentration of half-maximal effect
How it was run: (§1)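 Each medium arm—HPLM with 10% dialyzed FBS, or RPMI1640 with 5 mM glucose and 10% untreated or dialyzed FBS—was screened against an 11-point, 3-fold compound titration for 48 h at 37 °C, with CellTiter-Glo luminescence as endpoint.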

[5] = Quantitative highthroughput screen to assess conditional lethalithy of NOMO1 cells grown in RPMI1640 with dialyzed fetal bovine serum (RPMI+ds) (AID 1963877); note: nearly all actives have a fitted effect of over 30% in size; note: potency is the fitted concentration of half-maximal effect; for Viability: series mostly up to about 46 µM
How it was run: as §1

[6] = Quantitative highthroughput screen to assess conditional lethalithy of NOMO1 cells grown in Human Plasma-Like Medium with dialyzed fetal bovine serum (HPLM+ds) (AID 1963878); note: nearly all actives have a fitted effect of over 35% in size; note: potency is the fitted concentration of half-maximal effect
How it was run: as §1

[7] = Quantitative highthroughput screen to assess conditional lethalithy of P12 Ichikawa cells grown in Human Plasma-Like Medium with dialyzed fetal bovine serum (HPLM+ds) (AID 1963879); settings: Potency: viability; note: nearly all actives have a fitted effect of over 35% in size; note: potency is the fitted concentration of half-maximal effect; for Viability: series mostly up to about 46 µM
How it was run: as §1

[8] = Cellular viability qHTS for adrenocortical cancer (ACC) cell line SW-13 (AID 1963989); settings: SW-13 ACC cells viability, CellTiter-Glo, 48 h; activity (max response): active compounds read low; note: nearly all actives have a fitted effect of over 65% in size; note: potency is the fitted concentration of half-maximal effect;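 for activity (max response): cells grown in serum-free medium with ITS supplement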
How it was run: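 Luminescent ATP read-out (CellTiter-Glo, 20 min at room temperature) measured metabolically competent SW-13 cells after 48 h compound treatment. Final concentrations spanned up to 46 uM; bortezomib served as positive control.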

[9] = Quantitative highthroughput screen to assess conditional lethalithy of P12 Ichikawa cells grown in RPMI1640 with dialyzed fetal bovine serum (RPMI+ds) (AID 1963880); settings: Potency: P12-Ichikawa viability; note: nearly all actives have a fitted effect of over 35% in size; note: potency is the fitted concentration of half-maximal effect
How it was run: as §1

[10] = Quantitative highthroughput screen to assess conditional lethalithy of P12 Ichikawa cells grown in RPMI1640 with untreated serum (RPMI+s) (AID 1963881); settings: Potency: viability; note: nearly all actives have a fitted effect of over 35% in size; note: potency is the fitted concentration of half-maximal effect; for Viability: series mostly up to about 46 µM
How it was run: as §1

[11] = Quantitative highthroughput screen to assess conditional lethalithy of SEM cells grown in Human Plasma-Like Medium with dialyzed fetal bovine serum (HPLM+ds) (AID 1963882); note: nearly all actives have a fitted effect of over 35% in size; note: potency is the fitted concentration of half-maximal effect; for Viability: series mostly up to about 46 µM
How it was run: as §1

[12] = Quantitative highthroughput screen to assess conditional lethalithy of SEM cells grown in RPMI1640 with unreated serum (RPMI+s) (AID 1963883); note: nearly all actives have a fitted effect of over 35% in size; note: potency is the fitted concentration of half-maximal effect
How it was run: as §1

[13] = Quantitative highthroughput screen to assess conditional lethalithy of SEM cells grown in RPMI1640 with dialyzed fetal bovine serum (RPMI+ds) (AID 1963884); note: nearly all actives have a fitted effect of over 35% in size; note: potency is the fitted concentration of half-maximal effect; for Viability: series mostly up to about 46 µM
How it was run: as §1

## NC1CCN(c2cccc(Cl)n2)CC1
[1]
  Potency: inactive
[2]
  Potency: inactive
[3]
  Potency: inactive

## Cc1ccc(Cl)c(OCC(O)CNC(C)(C)C)c1 (configuration not stated)
[1]
  Potency: inactive
[2]
  Potency: inactive
[3]
  Potency: inactive

## c1ccc2[nH]c(-c3cscn3)nc2c1
[1]
  Potency: inactive
[4]
  Potency: inactive
[5]
  Potency: inactive
[6]
  Potency: 8.33 µM (active)
[7]
  Potency: 9.35 µM (active)
[8]
  activity (max response): -9.06% and -18.4%
[3]
  Potency: inactive

## CC1(C)NC(=O)N(c2ccc([N+](=O)[O-])c(C(F)(F)F)c2)C1=O
[1]
  Potency: inactive
[4]
  Potency: inactive
[6]
  Potency: inactive
[7]
  Potency: inactive
[9]
  Potency: inactive
[10]
  Potency: inactive
[11]
  Potency: inactive
[12]
  Potency: inactive
[13]
  Potency: inactive
[3]
  Potency: inactive

## C[C@@H]1C[C@H]2[C@@H]3CCC4=CC(=O)C=C[C@]4(C)[C@@]3(F)[C@@H](O)C[C@]2(C)[C@@]1(O)C(=O)COC(=O)c1ccncc1
[1]
  Potency: 8.71 µM (active)
[8]
  activity (max response): -0.514%

## COc1ccc(C=CC(=O)Nc2ccccc2C(=O)O)cc1OC
[1]
  Potency: inactive
[4]
  Potency: inactive
[5]
  Potency: inactive
[7]
  Potency: inactive
[9]
  Potency: inactive
[10]
  Potency: inactive
[11]
  Potency: inactive
[12]
  Potency: inactive

## CSc1cccc(Nc2ncc3cc(-c4c(Cl)cccc4Cl)c(=O)n(C)c3n2)c1
[1]
  Potency: inactive
[4]
  Potency: inactive
[5]
  Potency: inactive
[6]
  Potency: inactive
[7]
  Potency: inactive
[10]
  Potency: inactive
[3]
  Potency: inactive

## NCCNC(=O)c1ccc(Cl)cn1
[1]
  Potency: inactive
[8]
  activity (max response): -2.26%
[3]
  Potency: inactive

## O=C(NCCO[N+](=O)[O-])c1cccnc1
[1]
  Potency: inactive
[4]
  Potency: inactive
[7]
  Potency: inactive
[9]
  Potency: inactive
[10]
  Potency: inactive
[11]
  Potency: inactive
[12]
  Potency: inactive
[13]
  Potency: inactive
[8]
  activity (max response): 2.63% and 5.13%
[3]
  Potency: inactive

## Nc1ccc(S(=O)(=O)Nc2ncccn2)cc1
[1]
  Potency: inactive
[4]
  Potency: inactive
[6]
  Potency: inactive
[7]
  Potency: inactive
[9]
  Potency: inactive
[10]
  Potency: inactive
[11]
  Potency: inactive
[12]
  Potency: inactive
[13]
  Potency: inactive

## Cc1ccc(C(C)C)c(O)c1
[1]
  Potency: inactive
[8]
  activity (max response): 10.4%

## CCCCN(CCN(CCCC)C(=O)N1CCOCC1)C(=O)N1CCOCC1
[1]
  Potency: inactive
[8]
  activity (max response): 13.7%

## CC1(C)O[C@@H]2C[C@H]3[C@@H]4C[C@H](F)C5=CC(=O)CC[C@]5(C)[C@H]4[C@@H](O)C[C@]3(C)[C@]2(C(=O)CO)O1
[1]
  Potency: inactive
[8]
  activity (max response): 3.69%

## CCOc1cc(C(=O)Nc2ccc(Cl)c(-c3nc4ccccc4[nH]3)c2)cc(OCC)c1OCC
[1]
  Potency: inactive
[7]
  Potency: inactive
[3]
  Potency: inactive

## CCN1CC(CCN2CCOCC2)C(c2ccccc2)(c2ccccc2)C1=O (configuration not stated)
[1]
  Potency: inactive
[8]
  activity (max response): 1.41%
[3]
  Potency: inactive

## N[C@@H](CSCCCO)C(=O)O
[1]
  Potency: inactive
[8]
  activity (max response): 14.2%

## O=C(Nc1cccnn1)N1CCC(=Cc2cccc(Oc3ccc(C(F)(F)F)cn3)c2)CC1
[1]
  Potency: inactive
[4]
  Potency: inactive
[5]
  Potency: inactive
[7]
  Potency: inactive
[9]
  Potency: inactive
[10]
  Potency: inactive
[11]
  Potency: inactive
[3]
  Potency: 15.8 µM (active)

## CCN(CC)CC(=O)Nc1c(C)cccc1C
[1]
  Potency: inactive
[8]
  activity (max response): 2.91%
[3]
  Potency: inactive

## CCc1ccc(C(=O)C(C)CN2CCCCC2)cc1 (configuration not stated)
[1]
  Potency: 30.9 µM (active)
[8]
  activity (max response): -7.06%

## COC(=O)c1cc(Cl)ccc1NS(=O)(=O)C(F)(F)F
[1]
  Potency: inactive
[8]
  activity (max response): -0.552%
[3]
  Potency: inactive

## CCOC(=O)N1CCN([N+]([O-])=NOc2ccc([N+](=O)[O-])cc2C#N)CC1
[1]
  Potency: inactive
[4]
  Potency: 3.32 µM (active)
[5]
  Potency: 2.96 µM (active)
[9]
  Potency: 1.05 µM (active)
[10]
  Potency: 1.05 µM (active)
[11]
  Potency: 1.18 µM (active)

## O=C(Nc1ccc([N+](=O)[O-])cc1)Nc1ccc([N+](=O)[O-])cc1
[1]
  Potency: inactive
[8]
  activity (max response): 3.91%

## Cc1[nH]c(=O)c(C#N)cc1-c1ccc2nccn2c1
[1]
  Potency: inactive
[5]
  Potency: inactive
[9]
  Potency: inactive
[10]
  Potency: inactive
[11]
  Potency: inactive
[12]
  Potency: inactive
[13]
  Potency: inactive
[8]
  activity (max response): 11.7%
[3]
  Potency: inactive

## O=c1[nH]cc(F)c(=O)[nH]1
[1]
  Potency: inactive
[6]
  Potency: 10.5 µM (active)
[7]
  Potency: 8.33 µM (active)
[9]
  Potency: 10.5 µM (active)
[11]
  Potency: 9.35 µM (active)
[12]
  Potency: 9.35 µM (active)
[13]
  Potency: 10.5 µM (active)
[8]
  activity (max response): -6.36%
[3]
  Potency: inactive

## COc1ccc(-c2cc(C(F)F)nn2-c2ccc(S(N)(=O)=O)cc2)cc1F
[1]
  Potency: inactive
[8]
  activity (max response): -7.1%

## NC(=O)CC[C@@H](N)C(=O)O
[1]
  Potency: inactive
[8]
  activity (max response): 12.6%

## COc1c(N2C[C@@H]3CCCN[C@H]3C2)c(F)cc2c(=O)c(C(=O)O)cn(C3CC3)c12
[1]
  Potency: inactive
[8]
  activity (max response): -9.27%

## COc1cc(Nc2ncc3c(n2)-c2ccc(Cl)cc2C(c2c(F)cccc2OC)=NC3)ccc1C(=O)O
[1]
  Potency: inactive
[4]
  Potency: 0.0833 µM (active)
[7]
  Potency: 0.0743 µM (active)
[10]
  Potency: 0.059 µM (active)
[8]
  Potency: 31.6 µM (active)
[3]
  Potency: 2.24 µM (active)

## N[C@H]1CN(c2c(F)cc3c(=O)c(C(=O)O)cn(C4C[C@@H]4F)c3c2Cl)CC12CC2 (some centres not stated)
[1]
  Potency: inactive
[5]
  Potency: inactive
[7]
  Potency: inactive
[9]
  Potency: inactive
[10]
  Potency: inactive
[12]
  Potency: inactive
[8]
  activity (max response): 4.52%
[3]
  Potency: inactive

## COc1ccc(Nc2cc(-c3cnc(N)nc3)nc(N3CCOCC3)n2)cn1
[1]
  Potency: inactive
[9]
  Potency: 2.64 µM (active)
[10]
  Potency: 2.35 µM (active)
[3]
  Potency: 2.24 µM (active)
